Screening results from PubChem BioAssay.
Hits are enriched below; roughly 32% of the tested compounds scored in any of these assays.
PostGolgi ctrl: yeast control strain growth, post-Golgi counter-screen; efflux-deficient yeast background strain, growth absorbance A615, 16 h; inhibition, % at 10 µM; AID 738; actives 5% (n = 98,000)
CYP2C9 inhib: blocks human cytochrome P450 2C9; P11712; CYP2C9 Supersomes, luciferin-H conversion, luminescence; inhibition, % at 5 µM; actives 20% (n = 96,000);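 active means blocking of liver enzyme CYP2C9 beyond about 50% at 5 µM, limit read from the data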
Target sequence (P11712 whole entry, looked up): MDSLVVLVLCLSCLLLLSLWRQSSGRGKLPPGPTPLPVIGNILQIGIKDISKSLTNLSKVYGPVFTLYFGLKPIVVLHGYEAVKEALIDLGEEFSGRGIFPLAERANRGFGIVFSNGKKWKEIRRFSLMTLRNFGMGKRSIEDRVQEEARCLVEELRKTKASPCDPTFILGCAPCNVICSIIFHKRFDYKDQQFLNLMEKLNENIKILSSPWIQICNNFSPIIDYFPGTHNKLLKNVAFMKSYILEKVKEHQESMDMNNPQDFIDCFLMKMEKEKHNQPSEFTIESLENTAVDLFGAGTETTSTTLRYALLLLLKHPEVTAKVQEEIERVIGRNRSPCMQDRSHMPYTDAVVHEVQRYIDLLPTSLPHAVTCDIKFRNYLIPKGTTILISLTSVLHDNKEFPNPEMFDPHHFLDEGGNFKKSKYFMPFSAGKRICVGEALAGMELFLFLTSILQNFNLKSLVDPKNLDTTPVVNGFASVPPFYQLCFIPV
PostGolgi yeast: growth inhibition of a yeast mutant, post-Golgi transport screen. post-Golgi transport phenotypic cell assay. inhibition, % at 10 µM. actives 0.9% (n = 98,000);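 further: yeast cells grown in 1536-well plates; yeast grown about 18 h at 30C before absorbance read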
CYP2C9 activ: CYP2C9 (human) activation | P11712 | recombinant CYP2C9, luciferin-H conversion, luminescence; active compounds read high; factor 1 = untreated enzyme, 0 = blocked | activation factor at 5 µM | actives 1.4% (n = 96,000);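 active means activation factor of 2 or more for CYP2C9 at a 5 µM dose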
CYP2C19 act: activators of human cytochrome P450 2C19; recombinant CYP2C19, luciferin-H EGE luminescence; active compounds read high; 0 = fully inhibited enzyme, 1 = untreated enzyme; 96,000 tested, under 10 active; P33261; activation factor at 5 µM; AID 1025;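 active means activation factor of at least 2 at 5 µM in the primary screen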
CYP2C19 inh: human CYP2C19 inhibition. CYP2C19 Supersomes, luciferin-H EGE luminescence, 30 min. P33261. actives 21% (n = 96,000). inhibition, % at 5 µM;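 active means CYP2C19 inhibition above a set limit at 5 µM in the primary screen, cut at about 50% in these data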
Of the large screens only hits and unclear results are named; the others gave an inactive call. Unless noted, no stated cut-off is given here; in the data, active means inhibition above about 30%; inactive means the rest.

COc1ccc(C(=O)COc2ccc(NC(C)=O)cc2)cc1	none
Cc1nn(-c2ccccc2)c2sc(C(=O)N3CCCCC3)cc12	none
O=C(NCc1ccco1)c1ccc(COCC(F)(F)F)cc1	none
Nc1c(Br)cc(Br)c(N2CCCC2=O)c1Br	CYP2C9 activ 4.3, CYP2C19 inh 54.4
CCOC(=O)c1cc(NC(=O)c2c(C)noc2C)cc(C(=O)OCC)c1	CYP2C9 inhib 75
CCn1ccnc1C(O)c1cccc(OC)c1OC (centres undefined)	none
Cn1c(=O)oc2cc(S(=O)(=O)NCCC(=O)NCCc3ccc(Cl)cc3)ccc21	none
Cc1ccc(Nc2ncc3c(n2)CC(c2ccco2)CC3=O)c(C)c1 (centres undefined)	CYP2C9 inhib 67
Cc1ccc(-n2cc3c(=O)n(C)c(=O)n(C)c3c2)cc1C	none
CCC(Sc1nc(-c2ccccc2)c(C#N)c(=O)[nH]1)C(=O)Nc1nnc(C)s1 (centres undefined)	CYP2C9 inhib 67
COC(=O)c1sc2nc(N3CCCCC3)c3c(c2c1N)CCCC3	CYP2C9 inhib 72
CCn1nnc(NC(=O)c2cc3ccccc3o2)n1	none
CC(C)(C)NS(=O)(=O)c1ccc(CCC(=O)N2CCCCC2)cc1	CYP2C19 inh 61
Cn1c(=O)oc2cc(S(=O)(=O)NCCC(=O)NCCc3ccccc3)ccc21	CYP2C19 inh 72
O=C1c2ccccc2C(Nc2ccc(S(=O)(=O)N3CCOCC3)cc2)N1c1ccccn1 (centres undefined)	CYP2C9 inhib 77
O=C(CCc1ccc(S(=O)(=O)N2CCOCC2)cc1)Oc1ccccc1	none
O=C(C1CCC(C(=O)N2CCCCC2)CC1)N1CCCCC1 (centres undefined)	none
CCOC(=O)N1CCC(N2C(=O)c3ccc(C(=O)O)cc3C2=O)CC1	none
CCc1ccccc1OCC(=O)NC1CCCC1	CYP2C19 inh 92.9
CC(Sc1ccccn1)C(=O)Nc1ccccc1 (centres undefined)	CYP2C19 inh 81
O=C(CSc1nc2ccccc2[nH]1)NCc1ccco1	none
Cn1c(CSc2nc3ccccc3s2)nc2ccccc21	CYP2C9 inhib 77.8, CYP2C19 inh 98.1
COc1cc(-c2nc(S(=O)(=O)c3ccc(C)cc3)c(N(C)C)o2)cc(OC)c1OC	CYP2C9 inhib 56
COCCNC(=O)NC(=O)COC(=O)c1cc([N+](=O)[O-])ccc1Sc1nc(C)cs1	none
O=S(=O)(Nc1ccc2c(c1)OCO2)c1ccccc1	CYP2C9 inhib 88, CYP2C19 inh 100
CC(C)(C)C1=Nn2c(nnc2-c2ccco2)SC1	none
Cc1cccc(NC(=O)C2CC(=O)n3cnnc3S2)c1 (centres undefined)	none
O=C(O)CN(c1ccccc1F)S(=O)(=O)c1ccccc1	none
O=C(NC1(C(F)(F)F)C(=O)Nc2c1c(=O)[nH]c(=O)n2-c1ccc(F)cc1)c1cccnc1 (centres undefined)	none
COc1ccc(S(=O)(=O)/N=C2/NC(=O)/C(=C\c3cc(OC)c(OC)cc3[N+](=O)[O-])S2)cc1	CYP2C9 inhib 99.8
CC(C)(C)c1ccc(NC(=O)COC(=O)C2=COCCO2)cc1	none
COc1ccc(OCCCC(=O)N2CCCc3ccccc32)cc1	PostGolgi ctrl 34, CYP2C9 inhib 83, CYP2C19 inh 98
Cc1ccnc(N2CCC(C(=O)NNC(=O)c3ccccc3)CC2)n1	none
c1ccc(Cn2nnc3c(N4CCC5(CC4)OCCO5)ncnc32)cc1	none (no result: CYP2C9 inhib, CYP2C9 activ, CYP2C19 act, CYP2C19 inh)
CCCCC(c1nnnn1Cc1ccco1)N1CCN(c2nc3ccccc3s2)CC1 (centres undefined)	PostGolgi ctrl 45.6, CYP2C9 inhib 91.4, PostGolgi yeast 93.6, CYP2C19 inh 94.6
Cc1cc(Cl)c(S(=O)(=O)NCc2cccnc2)cc1OCC(=O)NC1CCCCC1	CYP2C9 inhib 58
S=C1NC2=C(C(c3ccc(Br)cc3)N1)N1CCC2CC1 (centres undefined)	none
COc1ccc(-c2nn3c(-c4ccccn4)nnc3s2)cc1OC	none (no result: CYP2C9 inhib, CYP2C9 activ, CYP2C19 act, CYP2C19 inh)
Cn1nnc2sc3c(c2c1=O)CCCC3	none
COc1cccc(C(=O)NCCC2=CCCCC2)c1OC	CYP2C19 inh 100.0
CCC(C)C(NC=C1C(=O)OC(C)(C)OC1=O)C(=O)O (centres undefined)	none
Cc1nn(Cc2ccc(Cl)cc2Cl)c(C)c1NC(=O)NC12CC3CC(CC(C3)C1)C2	none
CN1Cc2c(N3CCOCC3)nc(SCc3ccccc3)c(C#N)c2CC1(C)C	CYP2C9 inhib 91
CCCCNC(=O)CS(=O)Cc1nc(-c2cccc(Cl)c2)oc1C (centres undefined)	CYP2C9 inhib 61.9
Cc1c(SCCO)c(=O)[nH]c2cc3c(cc12)OCO3	none
O=C(COc1ccc(S(=O)(=O)NC2CCCCC2)cc1)N1CCN(c2cccc(Cl)c2)CC1	PostGolgi ctrl 41
CCCN1C(=O)C(O)(C2CC(=O)CC(C)(C)O2)c2ccccc21 (centres undefined)	none
